According to ChEMBL document CHEMBL1961873, “Compounds: GSK PKIS; Assays: Nanosyn kinase panel” (2012):

What was measured:
[1] = biological target: T1, Inhibitor of nuclear factor kappa-B kinase subunit epsilon (Homo sapiens) (UniProt Q14164); settings: at 1 µM;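 note: reported values are averaged percent inhibition figures against human IKKε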
T1 sequence (whole entry): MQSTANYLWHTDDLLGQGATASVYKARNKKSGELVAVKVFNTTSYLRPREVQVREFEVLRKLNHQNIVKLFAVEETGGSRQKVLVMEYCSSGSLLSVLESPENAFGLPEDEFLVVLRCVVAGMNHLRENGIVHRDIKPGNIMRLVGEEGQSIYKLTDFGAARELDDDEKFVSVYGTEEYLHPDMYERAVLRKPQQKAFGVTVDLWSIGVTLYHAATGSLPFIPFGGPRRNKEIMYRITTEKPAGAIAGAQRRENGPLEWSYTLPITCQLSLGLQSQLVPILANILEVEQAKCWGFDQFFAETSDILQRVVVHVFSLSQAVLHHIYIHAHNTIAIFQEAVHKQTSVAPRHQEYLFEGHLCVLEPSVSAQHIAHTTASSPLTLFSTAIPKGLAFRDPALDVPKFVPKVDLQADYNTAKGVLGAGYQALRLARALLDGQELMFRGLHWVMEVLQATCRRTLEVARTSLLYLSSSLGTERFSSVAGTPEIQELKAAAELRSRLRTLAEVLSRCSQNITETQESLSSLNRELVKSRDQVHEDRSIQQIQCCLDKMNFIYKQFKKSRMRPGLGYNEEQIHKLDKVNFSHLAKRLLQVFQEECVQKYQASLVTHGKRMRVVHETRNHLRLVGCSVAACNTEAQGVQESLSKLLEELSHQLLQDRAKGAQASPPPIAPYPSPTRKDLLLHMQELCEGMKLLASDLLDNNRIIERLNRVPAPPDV

[2] = biological target: T2, Serine/threonine-protein kinase Nek1 (Homo sapiens) (UniProt Q96PY6); settings: at 0.1 µM
T2 sequence (whole entry): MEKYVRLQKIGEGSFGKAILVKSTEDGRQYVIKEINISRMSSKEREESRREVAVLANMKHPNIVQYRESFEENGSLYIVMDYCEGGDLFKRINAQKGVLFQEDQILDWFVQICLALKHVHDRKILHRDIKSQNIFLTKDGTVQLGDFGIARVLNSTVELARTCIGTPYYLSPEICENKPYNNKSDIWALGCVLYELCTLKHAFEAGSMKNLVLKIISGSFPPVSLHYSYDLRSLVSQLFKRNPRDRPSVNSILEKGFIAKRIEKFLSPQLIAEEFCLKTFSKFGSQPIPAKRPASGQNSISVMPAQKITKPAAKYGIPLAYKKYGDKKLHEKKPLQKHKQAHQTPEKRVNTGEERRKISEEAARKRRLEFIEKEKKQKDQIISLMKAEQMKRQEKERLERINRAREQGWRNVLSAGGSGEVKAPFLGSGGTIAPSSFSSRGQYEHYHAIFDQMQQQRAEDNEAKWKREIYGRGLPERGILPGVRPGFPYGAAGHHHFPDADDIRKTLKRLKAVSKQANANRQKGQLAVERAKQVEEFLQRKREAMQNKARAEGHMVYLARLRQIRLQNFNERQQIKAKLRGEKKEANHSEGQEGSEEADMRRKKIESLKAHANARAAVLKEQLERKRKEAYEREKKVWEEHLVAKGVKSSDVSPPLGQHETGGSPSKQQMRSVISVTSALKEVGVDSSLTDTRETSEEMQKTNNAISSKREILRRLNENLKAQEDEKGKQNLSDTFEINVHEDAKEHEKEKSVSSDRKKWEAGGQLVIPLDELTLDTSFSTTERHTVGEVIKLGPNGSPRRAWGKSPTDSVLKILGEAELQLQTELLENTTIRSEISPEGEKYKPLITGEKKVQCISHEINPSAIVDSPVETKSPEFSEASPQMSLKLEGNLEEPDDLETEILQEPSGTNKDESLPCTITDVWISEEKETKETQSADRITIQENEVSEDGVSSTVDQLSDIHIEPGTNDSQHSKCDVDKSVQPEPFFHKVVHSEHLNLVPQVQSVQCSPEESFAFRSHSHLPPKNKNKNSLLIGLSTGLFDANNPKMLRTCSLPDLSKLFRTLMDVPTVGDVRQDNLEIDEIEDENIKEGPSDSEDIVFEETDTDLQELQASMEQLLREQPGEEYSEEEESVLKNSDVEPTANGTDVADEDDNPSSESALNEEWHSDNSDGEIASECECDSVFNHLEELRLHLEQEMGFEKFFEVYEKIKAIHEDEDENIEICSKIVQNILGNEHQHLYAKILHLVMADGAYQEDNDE

[3] = biological target: T2, Serine/threonine-protein kinase Nek1 (Homo sapiens); settings: at 1 µM
[4] = biological target: T3, Serine/threonine-protein kinase Nek2 (Homo sapiens) (UniProt P51955); settings: at 0.1 µM
T3 sequence (whole entry): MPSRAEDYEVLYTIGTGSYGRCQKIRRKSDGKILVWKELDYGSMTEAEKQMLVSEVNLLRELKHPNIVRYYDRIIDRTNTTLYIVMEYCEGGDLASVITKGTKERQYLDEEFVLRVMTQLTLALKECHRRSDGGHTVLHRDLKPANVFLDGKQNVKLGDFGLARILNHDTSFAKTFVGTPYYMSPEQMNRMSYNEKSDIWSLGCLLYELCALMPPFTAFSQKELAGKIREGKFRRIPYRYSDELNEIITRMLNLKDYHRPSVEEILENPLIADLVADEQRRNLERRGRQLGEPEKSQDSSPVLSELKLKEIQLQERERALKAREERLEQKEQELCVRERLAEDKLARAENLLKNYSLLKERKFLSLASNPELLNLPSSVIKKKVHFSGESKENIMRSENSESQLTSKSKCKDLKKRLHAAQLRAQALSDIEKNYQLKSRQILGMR

[5] = biological target: T3, Serine/threonine-protein kinase Nek2 (Homo sapiens); settings: at 1 µM
[6] = biological target: Serine/threonine-protein kinase Nek6 (Homo sapiens) (UniProt Q9HC98); settings: at 0.1 µM
Serine/threonine-protein kinase Nek6 (Homo sapiens), sequence (Q9HC98 whole entry): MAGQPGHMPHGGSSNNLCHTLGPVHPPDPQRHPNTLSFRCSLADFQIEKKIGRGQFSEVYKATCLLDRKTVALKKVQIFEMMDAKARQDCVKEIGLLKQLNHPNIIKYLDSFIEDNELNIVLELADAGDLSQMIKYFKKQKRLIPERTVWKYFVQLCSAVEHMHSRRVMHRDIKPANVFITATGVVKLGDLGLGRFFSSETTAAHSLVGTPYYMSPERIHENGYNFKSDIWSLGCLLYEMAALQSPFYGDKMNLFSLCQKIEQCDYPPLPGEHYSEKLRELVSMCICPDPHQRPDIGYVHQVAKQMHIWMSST

[7] = biological target: Serine/threonine-protein kinase Nek6 (Homo sapiens) (UniProt Q9HC98); settings: at 1 µM
[8] = biological target: Serine/threonine-protein kinase Nek7 (Homo sapiens) (UniProt Q8TDX7); settings: at 0.1 µM
Serine/threonine-protein kinase Nek7 (Homo sapiens), sequence (Q8TDX7 whole entry, looked up): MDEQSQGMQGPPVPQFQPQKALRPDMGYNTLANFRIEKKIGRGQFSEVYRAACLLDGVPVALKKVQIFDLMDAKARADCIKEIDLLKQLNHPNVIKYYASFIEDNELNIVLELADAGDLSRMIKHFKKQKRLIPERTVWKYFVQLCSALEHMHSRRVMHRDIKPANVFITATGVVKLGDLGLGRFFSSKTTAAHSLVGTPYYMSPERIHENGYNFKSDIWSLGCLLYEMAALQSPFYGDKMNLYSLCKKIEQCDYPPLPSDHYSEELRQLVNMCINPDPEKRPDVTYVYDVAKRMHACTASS

[9] = biological target: Serine/threonine-protein kinase Nek7 (Homo sapiens) (UniProt Q8TDX7); settings: at 1 µM
[10] = biological target: T4, Serine/threonine-protein kinase Nek9 (Homo sapiens) (UniProt Q8TD19); settings: at 0.1 µM
T4 sequence (whole entry): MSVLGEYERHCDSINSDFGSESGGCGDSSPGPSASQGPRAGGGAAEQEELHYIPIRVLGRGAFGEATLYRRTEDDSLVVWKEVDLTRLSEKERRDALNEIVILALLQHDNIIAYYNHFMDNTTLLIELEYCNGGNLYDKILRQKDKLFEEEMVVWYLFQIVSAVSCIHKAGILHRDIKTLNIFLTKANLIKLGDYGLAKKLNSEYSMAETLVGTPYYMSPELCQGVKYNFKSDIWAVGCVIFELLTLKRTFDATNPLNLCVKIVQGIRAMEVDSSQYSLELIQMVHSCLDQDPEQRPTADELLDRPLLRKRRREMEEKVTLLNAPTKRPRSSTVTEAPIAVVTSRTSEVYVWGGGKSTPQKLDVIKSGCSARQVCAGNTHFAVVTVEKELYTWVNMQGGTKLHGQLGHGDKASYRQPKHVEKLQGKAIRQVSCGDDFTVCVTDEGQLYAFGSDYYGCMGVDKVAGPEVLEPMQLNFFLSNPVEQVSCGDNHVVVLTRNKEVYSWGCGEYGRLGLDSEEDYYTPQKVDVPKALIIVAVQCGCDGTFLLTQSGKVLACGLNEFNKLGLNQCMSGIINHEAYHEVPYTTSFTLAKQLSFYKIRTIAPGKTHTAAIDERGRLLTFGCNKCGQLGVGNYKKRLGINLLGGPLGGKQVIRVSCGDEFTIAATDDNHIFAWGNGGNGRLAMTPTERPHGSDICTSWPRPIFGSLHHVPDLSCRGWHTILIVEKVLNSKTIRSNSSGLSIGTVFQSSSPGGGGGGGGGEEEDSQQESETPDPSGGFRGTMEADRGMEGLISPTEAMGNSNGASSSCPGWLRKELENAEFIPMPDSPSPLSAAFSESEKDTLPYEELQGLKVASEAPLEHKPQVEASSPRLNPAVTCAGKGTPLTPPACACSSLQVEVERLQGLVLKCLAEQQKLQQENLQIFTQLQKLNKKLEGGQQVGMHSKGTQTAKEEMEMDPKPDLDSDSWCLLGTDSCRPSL

[11] = biological target: T4, Serine/threonine-protein kinase Nek9 (Homo sapiens); settings: at 1 µM
[12] = biological target: Serine/threonine-protein kinase PLK1 (Homo sapiens) (UniProt P53350); settings: at 0.1 µM
Serine/threonine-protein kinase PLK1 (Homo sapiens), sequence (P53350 whole entry): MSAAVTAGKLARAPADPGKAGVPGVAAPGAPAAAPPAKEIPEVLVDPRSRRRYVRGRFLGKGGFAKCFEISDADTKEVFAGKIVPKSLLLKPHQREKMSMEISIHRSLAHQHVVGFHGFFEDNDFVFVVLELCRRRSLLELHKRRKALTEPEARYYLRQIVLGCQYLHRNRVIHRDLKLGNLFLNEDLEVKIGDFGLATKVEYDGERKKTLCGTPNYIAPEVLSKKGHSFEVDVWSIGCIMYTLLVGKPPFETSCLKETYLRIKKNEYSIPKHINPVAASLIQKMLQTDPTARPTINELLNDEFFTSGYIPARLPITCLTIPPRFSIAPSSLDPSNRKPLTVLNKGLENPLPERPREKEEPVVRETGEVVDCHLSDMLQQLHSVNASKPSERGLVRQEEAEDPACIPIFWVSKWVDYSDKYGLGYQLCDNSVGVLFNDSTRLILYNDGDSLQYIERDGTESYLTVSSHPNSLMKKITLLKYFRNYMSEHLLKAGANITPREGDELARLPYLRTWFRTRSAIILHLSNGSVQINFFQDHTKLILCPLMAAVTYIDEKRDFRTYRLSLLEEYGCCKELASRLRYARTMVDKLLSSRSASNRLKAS

[13] = biological target: Serine/threonine-protein kinase PLK1 (Homo sapiens) (UniProt P53350); settings: at 1 µM
[14] = biological target: T5, Dual specificity protein kinase TTK (Homo sapiens) (UniProt P33981); settings: at 0.1 µM
T5 sequence (whole entry): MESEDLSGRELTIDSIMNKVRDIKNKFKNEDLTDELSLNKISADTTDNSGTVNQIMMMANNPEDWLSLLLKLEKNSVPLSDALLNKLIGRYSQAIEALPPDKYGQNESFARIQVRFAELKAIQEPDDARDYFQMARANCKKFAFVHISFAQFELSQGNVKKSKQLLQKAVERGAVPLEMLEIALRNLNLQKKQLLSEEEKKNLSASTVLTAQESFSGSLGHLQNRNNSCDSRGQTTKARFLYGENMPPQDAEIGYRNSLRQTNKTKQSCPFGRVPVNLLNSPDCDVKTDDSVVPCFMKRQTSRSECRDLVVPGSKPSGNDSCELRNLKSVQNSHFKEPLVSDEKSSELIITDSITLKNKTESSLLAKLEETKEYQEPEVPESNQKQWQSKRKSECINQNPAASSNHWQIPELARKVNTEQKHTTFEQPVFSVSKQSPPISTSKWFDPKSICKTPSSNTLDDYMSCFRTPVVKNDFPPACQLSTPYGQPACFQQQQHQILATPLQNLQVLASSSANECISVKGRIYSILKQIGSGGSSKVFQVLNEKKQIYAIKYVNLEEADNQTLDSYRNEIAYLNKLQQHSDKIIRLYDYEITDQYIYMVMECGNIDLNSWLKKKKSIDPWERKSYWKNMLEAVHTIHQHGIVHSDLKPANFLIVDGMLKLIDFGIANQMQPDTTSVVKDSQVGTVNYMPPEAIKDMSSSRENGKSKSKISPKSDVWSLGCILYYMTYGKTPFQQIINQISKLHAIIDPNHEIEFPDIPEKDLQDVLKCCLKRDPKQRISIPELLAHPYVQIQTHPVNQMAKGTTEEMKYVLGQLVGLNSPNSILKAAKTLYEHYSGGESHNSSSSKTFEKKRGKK

[15] = system: T6, Receptor-type tyrosine-protein kinase FLT3 (Homo sapiens), P36888 [D835Y]; settings: at 1 µM
T6 sequence (whole entry): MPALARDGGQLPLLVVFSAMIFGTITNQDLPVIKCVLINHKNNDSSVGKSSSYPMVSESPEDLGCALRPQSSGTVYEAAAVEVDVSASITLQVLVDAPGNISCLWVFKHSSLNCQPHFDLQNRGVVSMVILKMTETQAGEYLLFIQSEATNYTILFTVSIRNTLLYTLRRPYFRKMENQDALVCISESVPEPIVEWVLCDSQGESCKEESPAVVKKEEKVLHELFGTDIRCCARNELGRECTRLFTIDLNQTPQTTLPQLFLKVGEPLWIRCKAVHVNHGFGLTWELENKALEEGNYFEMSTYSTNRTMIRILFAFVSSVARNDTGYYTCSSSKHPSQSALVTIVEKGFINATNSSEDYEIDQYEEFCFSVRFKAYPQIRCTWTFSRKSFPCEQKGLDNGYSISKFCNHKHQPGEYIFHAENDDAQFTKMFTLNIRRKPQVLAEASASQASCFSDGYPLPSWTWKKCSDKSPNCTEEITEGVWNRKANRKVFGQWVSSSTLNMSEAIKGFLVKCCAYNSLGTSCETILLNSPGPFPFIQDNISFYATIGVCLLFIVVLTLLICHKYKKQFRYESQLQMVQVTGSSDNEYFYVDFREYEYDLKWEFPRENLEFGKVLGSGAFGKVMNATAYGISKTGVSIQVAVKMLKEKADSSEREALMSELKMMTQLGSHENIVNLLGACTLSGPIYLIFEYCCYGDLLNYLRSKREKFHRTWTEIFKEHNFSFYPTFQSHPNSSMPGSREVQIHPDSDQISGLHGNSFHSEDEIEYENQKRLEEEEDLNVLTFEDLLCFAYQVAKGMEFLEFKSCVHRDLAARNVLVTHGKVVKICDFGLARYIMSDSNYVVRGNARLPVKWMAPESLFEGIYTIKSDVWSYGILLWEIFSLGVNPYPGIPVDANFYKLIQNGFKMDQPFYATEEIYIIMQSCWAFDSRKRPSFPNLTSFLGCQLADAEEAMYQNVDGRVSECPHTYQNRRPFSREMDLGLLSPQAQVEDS

[16] = biological target: Vascular endothelial growth factor receptor 3 (Homo sapiens) (UniProt P35916); settings: at 0.1 µM
Vascular endothelial growth factor receptor 3 (Homo sapiens), sequence (P35916 whole entry): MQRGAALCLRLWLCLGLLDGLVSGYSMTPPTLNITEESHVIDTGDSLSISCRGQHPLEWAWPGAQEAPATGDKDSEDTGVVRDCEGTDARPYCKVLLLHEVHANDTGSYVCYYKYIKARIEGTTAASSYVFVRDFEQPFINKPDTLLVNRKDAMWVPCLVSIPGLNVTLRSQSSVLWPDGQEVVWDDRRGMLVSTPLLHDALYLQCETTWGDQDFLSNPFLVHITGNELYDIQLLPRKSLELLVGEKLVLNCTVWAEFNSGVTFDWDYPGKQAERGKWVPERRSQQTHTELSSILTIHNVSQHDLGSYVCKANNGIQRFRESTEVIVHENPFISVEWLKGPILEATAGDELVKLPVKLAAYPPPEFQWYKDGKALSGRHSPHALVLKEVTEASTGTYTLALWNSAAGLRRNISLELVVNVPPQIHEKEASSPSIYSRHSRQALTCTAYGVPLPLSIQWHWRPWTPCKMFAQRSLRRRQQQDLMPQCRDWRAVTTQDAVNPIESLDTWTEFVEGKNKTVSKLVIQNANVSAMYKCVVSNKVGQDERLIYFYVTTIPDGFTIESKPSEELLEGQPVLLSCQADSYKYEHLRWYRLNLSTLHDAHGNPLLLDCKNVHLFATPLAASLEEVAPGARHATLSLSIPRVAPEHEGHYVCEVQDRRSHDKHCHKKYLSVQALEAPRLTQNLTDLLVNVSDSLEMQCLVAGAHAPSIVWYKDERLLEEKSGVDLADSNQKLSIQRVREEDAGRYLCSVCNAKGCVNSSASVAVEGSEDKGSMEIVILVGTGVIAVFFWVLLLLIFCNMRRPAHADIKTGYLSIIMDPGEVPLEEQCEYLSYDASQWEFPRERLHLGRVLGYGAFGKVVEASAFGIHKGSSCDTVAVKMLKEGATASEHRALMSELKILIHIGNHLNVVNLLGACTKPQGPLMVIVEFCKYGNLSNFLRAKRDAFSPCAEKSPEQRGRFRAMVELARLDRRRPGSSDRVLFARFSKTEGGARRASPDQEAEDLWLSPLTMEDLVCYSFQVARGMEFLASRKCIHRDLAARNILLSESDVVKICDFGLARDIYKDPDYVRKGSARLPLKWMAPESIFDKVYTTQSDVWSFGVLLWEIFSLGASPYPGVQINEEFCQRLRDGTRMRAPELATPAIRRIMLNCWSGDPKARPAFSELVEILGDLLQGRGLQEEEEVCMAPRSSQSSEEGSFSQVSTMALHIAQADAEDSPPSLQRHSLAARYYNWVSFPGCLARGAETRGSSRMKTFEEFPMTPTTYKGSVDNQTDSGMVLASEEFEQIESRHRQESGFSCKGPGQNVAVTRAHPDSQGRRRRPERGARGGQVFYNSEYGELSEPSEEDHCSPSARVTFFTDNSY

[17] = biological target: Vascular endothelial growth factor receptor 3 (Homo sapiens) (UniProt P35916); settings: at 1 µM
[18] = biological target: Macrophage colony-stimulating factor 1 receptor (Homo sapiens) (UniProt P07333); settings: at 0.1 µM
Macrophage colony-stimulating factor 1 receptor (Homo sapiens), sequence (P07333 whole entry): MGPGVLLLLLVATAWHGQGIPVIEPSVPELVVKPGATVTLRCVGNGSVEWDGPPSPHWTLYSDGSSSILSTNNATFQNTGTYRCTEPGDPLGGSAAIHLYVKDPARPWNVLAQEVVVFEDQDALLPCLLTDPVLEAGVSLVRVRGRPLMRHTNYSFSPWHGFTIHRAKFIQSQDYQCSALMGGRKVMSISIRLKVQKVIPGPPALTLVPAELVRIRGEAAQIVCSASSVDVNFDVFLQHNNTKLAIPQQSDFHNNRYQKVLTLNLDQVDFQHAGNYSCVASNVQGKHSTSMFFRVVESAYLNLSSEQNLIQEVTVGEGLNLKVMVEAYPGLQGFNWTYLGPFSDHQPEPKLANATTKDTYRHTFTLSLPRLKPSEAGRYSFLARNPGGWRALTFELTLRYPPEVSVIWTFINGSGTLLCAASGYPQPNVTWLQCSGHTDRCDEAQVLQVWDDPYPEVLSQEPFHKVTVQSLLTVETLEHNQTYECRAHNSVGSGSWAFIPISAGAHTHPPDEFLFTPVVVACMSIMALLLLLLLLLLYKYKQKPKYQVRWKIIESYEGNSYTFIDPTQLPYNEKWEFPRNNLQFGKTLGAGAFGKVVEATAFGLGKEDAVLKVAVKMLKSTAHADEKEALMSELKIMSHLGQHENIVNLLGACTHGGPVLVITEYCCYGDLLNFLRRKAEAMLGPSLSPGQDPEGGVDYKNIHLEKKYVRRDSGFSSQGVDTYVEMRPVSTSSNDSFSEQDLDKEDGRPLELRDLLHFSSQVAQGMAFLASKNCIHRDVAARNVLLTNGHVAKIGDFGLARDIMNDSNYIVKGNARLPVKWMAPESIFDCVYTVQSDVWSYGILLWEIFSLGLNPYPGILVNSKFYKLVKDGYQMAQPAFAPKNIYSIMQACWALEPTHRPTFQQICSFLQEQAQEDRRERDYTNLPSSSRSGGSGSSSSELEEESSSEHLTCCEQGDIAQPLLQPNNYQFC

[19] = biological target: Macrophage colony-stimulating factor 1 receptor (Homo sapiens) (UniProt P07333); settings: at 1 µM
[20] = biological target: Tyrosine-protein kinase Fyn (Homo sapiens) (UniProt P06241); settings: at 0.1 µM
Tyrosine-protein kinase Fyn (Homo sapiens), sequence (P06241 2-537 limits assumed): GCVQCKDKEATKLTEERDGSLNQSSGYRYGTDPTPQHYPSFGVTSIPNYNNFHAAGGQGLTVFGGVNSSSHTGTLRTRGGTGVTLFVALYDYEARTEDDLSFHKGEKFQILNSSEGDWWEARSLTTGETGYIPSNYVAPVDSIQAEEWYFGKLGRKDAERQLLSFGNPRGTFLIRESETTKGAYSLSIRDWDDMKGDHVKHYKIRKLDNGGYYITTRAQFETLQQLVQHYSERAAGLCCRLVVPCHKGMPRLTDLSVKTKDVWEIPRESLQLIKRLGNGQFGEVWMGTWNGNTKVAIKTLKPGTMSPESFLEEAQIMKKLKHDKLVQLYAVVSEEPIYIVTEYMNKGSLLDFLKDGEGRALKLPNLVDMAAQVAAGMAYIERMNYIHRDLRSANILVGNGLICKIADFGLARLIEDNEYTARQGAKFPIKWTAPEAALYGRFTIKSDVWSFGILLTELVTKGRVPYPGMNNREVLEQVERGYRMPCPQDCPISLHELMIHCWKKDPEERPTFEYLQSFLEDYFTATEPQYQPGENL

| Compound | inhibition [1] | inhibition [2] | inhibition [3] | inhibition [4] | inhibition [5] | inhibition [6] | inhibition [7] | inhibition [8] | inhibition [9] | inhibition [10] | inhibition [11] | inhibition [12] | inhibition [13] | inhibition [14] | inhibition [15] | inhibition [16] | inhibition [17] | inhibition [18] | inhibition [19] | inhibition [20] |
| --- | --- | --- | --- | --- | --- | --- | --- | --- | --- | --- | --- | --- | --- | --- | --- | --- | --- | --- | --- | --- |
| Fc1ccc(-c2nn3ncccc3c2-c2ccnc(Nc3ccc4c(c3)OCCO4)n2)cc1 | 7.06% | 2.45% | 1.02% | 5.03% | 4.48% | 0.64% | 3.68% | 6.98% | 4.83% | 6.56% | 12% | 3.5% | 28.8% | 8.44% | 2.87% | 7.5% | 47.7% | 14.4% | 59.1% | 47% |
| CCN1CCC(CC(=O)Nc2n[nH]c3nnc(-c4cccc(F)c4F)cc23)CC1 | 4.56% | 1.55% | 1.21% | 2.78% | 1.49% | 2.04% | 2.93% | 2.55% | 1.27% | 0.14% | -3.93% | 2.14% | -0.76% | 4.15% | -2.23% | 1.01% | 1.82% | -1.12% | 5.72% | -0.21% |
